# Reference: publication PMC4336329 (PLoS ONE, 2015)
# In all, about 310,000 compounds went through this assay and about 14,000 (4.5%) showed an effect of 50% or more. Effects have a minus sign here. This is one part of a sample in which strong results are shown more often than they occur.
# Target: human ether-à-go-go-related gene (hERG) potassium channel (human, UniProt Q12809)
# Assay: primary screen, population patch clamp on CHO cells stably expressing hERG; higher = less effect of the substance
# 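Note: peak tail current of the secondary pulse compared with the same well before compound.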
# human ether-à-go-go-related gene (hERG) potassium channel, sequence (Q12809 whole entry, looked up): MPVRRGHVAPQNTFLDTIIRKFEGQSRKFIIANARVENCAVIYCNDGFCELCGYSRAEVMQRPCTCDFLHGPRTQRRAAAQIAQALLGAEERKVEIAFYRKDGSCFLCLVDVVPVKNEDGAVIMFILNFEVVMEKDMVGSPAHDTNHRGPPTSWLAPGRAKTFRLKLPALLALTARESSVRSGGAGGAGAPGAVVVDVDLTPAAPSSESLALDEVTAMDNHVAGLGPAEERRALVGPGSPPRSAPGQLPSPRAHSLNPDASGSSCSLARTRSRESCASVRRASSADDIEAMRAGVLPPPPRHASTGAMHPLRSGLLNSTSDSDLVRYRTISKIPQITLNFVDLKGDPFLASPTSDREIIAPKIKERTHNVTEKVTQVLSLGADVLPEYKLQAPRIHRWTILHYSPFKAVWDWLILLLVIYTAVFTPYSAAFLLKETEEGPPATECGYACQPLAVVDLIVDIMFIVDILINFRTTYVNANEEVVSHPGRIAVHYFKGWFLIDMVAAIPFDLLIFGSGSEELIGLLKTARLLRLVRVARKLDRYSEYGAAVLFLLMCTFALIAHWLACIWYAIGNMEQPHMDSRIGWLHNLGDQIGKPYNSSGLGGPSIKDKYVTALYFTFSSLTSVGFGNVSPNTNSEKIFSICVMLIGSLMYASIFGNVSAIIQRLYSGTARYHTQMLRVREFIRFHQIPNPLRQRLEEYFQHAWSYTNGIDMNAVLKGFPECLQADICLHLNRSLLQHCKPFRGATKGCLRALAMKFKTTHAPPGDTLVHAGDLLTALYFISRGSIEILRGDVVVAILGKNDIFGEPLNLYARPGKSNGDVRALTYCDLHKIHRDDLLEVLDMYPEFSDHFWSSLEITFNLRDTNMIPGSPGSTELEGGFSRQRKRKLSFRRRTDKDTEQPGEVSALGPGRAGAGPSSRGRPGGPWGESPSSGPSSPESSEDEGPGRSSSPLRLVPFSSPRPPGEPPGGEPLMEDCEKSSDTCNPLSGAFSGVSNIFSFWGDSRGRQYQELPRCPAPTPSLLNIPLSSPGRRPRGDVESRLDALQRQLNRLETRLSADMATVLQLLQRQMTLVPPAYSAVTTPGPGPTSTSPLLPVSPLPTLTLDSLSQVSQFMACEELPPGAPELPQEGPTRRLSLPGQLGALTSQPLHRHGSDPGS
row,Compound,"hERG current change (%, negative = inhibition) at 10uM [%]"
1,COC(=O)c1cc(S(=O)(=O)NCC2CCN(Cc3ccc(C)cc3)CC2)cn1C,-52
2,CCN(C(=O)CSc1nc2ccccc2c(=O)n1-c1cccc(C)c1)C1CCS(=O)(=O)C1 (stereo not drawn),-14.9
3,N#Cc1ccc(OCC(=O)OCCCOC(=O)COc2ccc(C#N)cc2)cc1,-66.8
4,COC(=O)CSC1=C(C#N)C(c2ccccc2OC)C(C(=O)OC)C(=O)N1 (stereo not drawn),15.6
5,CC(=O)c1cccc(OCc2cc(C(=O)NCCC3=CCCCC3)no2)c1,7.85
6,Cc1cc(S(=O)(=O)Nc2ccc3c(c2)n(C)c(=O)n3C)ccc1F,-0.399
7,O=C(NNc1nc2ccccc2s1)c1ccccc1F,-7.04
8,CC(=O)N1CCN(C(=O)CSc2cc(C)c(Br)cc2C)CC1,3.18
9,Cc1ccc(-c2nn3c(C)nnc3c3ccccc23)cc1S(=O)(=O)NCCO,11
10,CCN1CCCC1CNC(=O)c1cc2c(-c3ccc(Cl)cc3)nn(C)c2s1 (stereo not drawn),-62.4
11,CC(c1ccccc1)n1c(-c2ccc(Cl)cc2)n[nH]c1=S (stereo not drawn),13.9
12,CCN1CCC2(CC1)N=C(c1ccc(F)cc1)C(=S)N2C(=O)c1ccc(C(C)(C)C)cc1,-10.8
13,N/C(Cc1ccc([N+](=O)[O-])cc1)=N\OC(=O)c1ccc2ccccc2c1,2.02
14,Cc1cccc(NC(=O)CN2CCN(C(=O)C3CCN(C(=O)/C=C/c4ccccc4)CC3)CC2)c1C,-73.9
15,CCOC(=O)c1c(N)n(Cc2ccccc2)c2nc3ccccc3nc12,-29.6
16,COCCN(Cc1ccccc1)C(=O)c1cccc(S(=O)(=O)N2CCN(c3ccccc3)CC2)c1,-52.8
17,Nc1c(N(Cc2ccco2)C(=O)COc2ccccc2F)c(=O)[nH]c(=O)n1Cc1ccccc1,0.883
18,COc1ccc(NC(=O)CSc2nnc(-c3cccnc3)n2C)cc1,8.3
19,CC(=O)N(C)c1ccc(NC(=O)c2cnn(C)c2)cc1,3.39
20,COc1ccc(-c2oc3ccc(N4CCOCC4)cc3c2C#CC2(O)CCCCC2)cc1,17.3

row,Compound,"hERG current change (%, negative = inhibition) at 10uM [%]"
1,CCOc1ccc(OCC)c(NC(=O)CN2CCN(CC(=O)NC(C)C)CC2)c1.Cl,9.43
2,Cc1nc(N2CCN(Cc3ccc(Cl)cc3)CC2)c2oc3ccccc3c2n1,-19.3
3,COc1ccccc1C(CNC(=O)C(C)(C)Oc1ccc(Cl)cc1)N1CCCC1 (stereo not drawn),-45.1
4,CCn1c(CNC(=O)COc2ccc(C(C)C)cc2)nnc1SCC(=O)Nc1ccc(F)cc1,-49.4
5,CCOC(=O)C1(CCCc2ccccc2)CCN(C(=O)CCn2cnnn2)CC1,-56.6
6,Cn1c(CCN2CCN(c3ccccn3)CC2)nc2cc(NC(=O)COc3ccc(Cl)cc3)ccc21,-22.7
7,COc1cccc(CNCCc2c[nH]c3ccccc23)c1OCc1ccccc1.Cl,-47
8,CCOC(=O)c1cnc2ccc(C)cc2c1NCCO,-66.4
9,Cc1cc(-c2nnc3n2N=C(c2ccccc2)CS3)n[nH]1,-22.7
10,Cc1cc(C)c(NC(=O)CSc2nnc(-c3ccncc3)n2Cc2ccco2)c(C)c1,-31.6
11,Cc1ccccc1CNC(=O)CC1C(=O)NCCN1CC1CCCCC1 (stereo not drawn),6.33
12,CCCC(c1c(C)n(C)n(-c2ccccc2)c1=O)c1c(C)n(C)n(-c2ccccc2)c1=O,0.692
13,COc1ccc2[nH]c3c(c2c1)CCN1C(=O)N([C@@H](C)C(=O)NCc2ccccc2)C(=O)[C@]31C,2.42
14,Cc1cc(C)c(C#N)c(Nc2ccccc2C)n1,12.4
15,CCN(CC)CC(O)CN(c1ccccc1)S(=O)(=O)c1ccc2ccccc2c1.Cl (stereo not drawn),-80.2
16,CN(c1ccccc1)S(=O)(=O)c1cccc(C(=O)NCc2ccccc2CN2CCCC2)c1,-74.6
17,O=C(Cn1cnc2ccccc2c1=O)N1CCN(Cc2ccc3c(c2)OCO3)CC1,-14
18,Cc1[nH]nc2c1C1(CCN(Cc3ccccc3)CC1)C(C#N)=C(N)O2,-42
19,COc1ccc(N2CCc3c(C)nc4c(OC)cccc4c32)cc1,-73.5
20,Cc1ccc2nc(-c3ccc4c(c3)OCCO4)cn2c1,-16

row,Compound,"hERG current change (%, negative = inhibition) at 10uM [%]"
1,CC(=O)n1cc([C@H]2C=C(C(=O)N3CCOCC3)O[C@@H](OCc3ccc(CO)cc3)C2)c2ccccc21,-55.2
2,CN=C1SC(C(=O)O)CC(=O)N1C (stereo not drawn),19.1
3,CCN1CCN(CCOc2ccccc2OCc2ccccc2)CC1.O=C(O)C(=O)O,-73.2
4,Cn1ncc([N+](=O)[O-])c1C(=O)N/N=C/c1ccc(F)cc1,-9.05
5,Cc1ccc(-c2nnc(N(C)C(=O)C3CCCO3)s2)cn1 (stereo not drawn),6.74
6,COc1cc(NC(=O)NCC2CCN(Cc3ccccc3Cl)CC2)cc(OC)c1OC,3.03
7,O=C(O)c1nccnc1C(=O)Nc1ccc(Oc2c(Cl)cccc2Cl)nc1,-26.1
8,Cc1ccccc1N(CC(=O)NCc1ccco1)C(=O)CNS(=O)(=O)c1ccc(F)cc1,-16
9,Cc1csc(NC(=O)c2sc3nc(-c4cccs4)ccc3c2N)n1,5.65
10,COc1cccc(N2CCN(C(=O)c3ccc(=O)oc3)CC2C)c1 (stereo not drawn),-59.7
11,Cc1cc(C)cc(NC(=O)CSc2nc3c(c(=O)n2C)SC(C)C3)c1 (stereo not drawn),3.64
12,CC[C@@H]1C(=O)OC[C@@H]1CC1=CN=C[NH+]1C.O=[N+]([O-])[O-],15.7
13,CC(=O)Nc1ccc(NC(=O)Nc2ccccc2)cc1,10.5
14,COCCn1c(SCC(=O)N2CCOCC2)nnc1-c1ccncc1,-7.01
15,O=c1c2ccccc2nc2n1CCN2Cc1ccc(Cl)cc1,-51.9
16,O=C(NCc1ccco1)c1ccc(COCC(F)(F)C(F)F)cc1,-13.6
17,Cc1ccc(S(=O)(=O)N(C)C)cc1NC(=O)CSc1ncn[nH]1,3.1
18,Cc1cc(C)nc(SC2c3cccc4cccc(c34)C2NS(=O)(=O)c2ccccc2)n1 (stereo not drawn),-4.8
19,COC(=O)c1ccc2c(=O)n(-c3ccccc3)c(SCN3C(=O)c4ccccc4C3=O)nc2c1,11
20,Brc1ccccc1OCCCCCN1CCCC1,-33.9
